Shown are actives, neighbours in structure and some others; about 1.2% of the full set was active somewhere.
GSH fluor – GSH bead compound fluorescence profile. 0.25% of 190,000 active. AID 1776. fluorescence (KMESF) at 10 µM. GSH beads flow cytometry, compound fluorescence 488/530 nm; stronger effect = higher value; in the data active means fluorescence above about 89;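 further: glutathione beads carrying GST-tagged Bcl family fusion proteins plus one bare bead set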
RGS8-Gao – regulators of human RGS8-Galphao interaction. 0.34% of 220,000 active. P09471. response (percent of control binding), % at 10 µM. multiplexed bead flow cytometry, RGS8-Galphao binding; actives lie on both sides. AID 1423; in the data active means response below about 60% or above about 140%; inactive means in between;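 further: Galphao activated as the GDP aluminium fluoride complex binding bead-coupled RGS8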
RGS7-Gao reg – modulates binding of RGS7 to human Galphao; 0.35% of 220,000 active; Multiplexed bead flow cytometry; actives lie on both sides; binding response (% of control), % at 10 µM; P09471; AID 1439; in the data active means binding response below about 49% or above about 150%; inconclusive means no clear call, values can overlap the other calls; inactive means in between;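 further: fluorescent Galphao held in activated GDP-AlF4 state binding bead-coupled RGS7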
RGS16-Gao HTS – regulators of human RGS16-Galphao interaction; O15492+P09471; bead-based flow cytometry RGS16-Galphao binding, fluorescence; actives lie on both sides; binding response (% of control), % at 10 µM; 0.38% of 220,000 active; AID 1441;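 further: Galphao activated by GDP with aluminum fluoride before binding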
Target sequence (O15492 whole entry, looked up): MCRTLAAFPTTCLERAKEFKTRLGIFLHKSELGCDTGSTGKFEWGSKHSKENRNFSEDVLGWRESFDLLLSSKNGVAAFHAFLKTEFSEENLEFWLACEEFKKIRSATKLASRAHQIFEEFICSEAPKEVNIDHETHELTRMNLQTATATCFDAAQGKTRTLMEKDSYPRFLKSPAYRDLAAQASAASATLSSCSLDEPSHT
Target sequence (P09471 whole entry, looked up): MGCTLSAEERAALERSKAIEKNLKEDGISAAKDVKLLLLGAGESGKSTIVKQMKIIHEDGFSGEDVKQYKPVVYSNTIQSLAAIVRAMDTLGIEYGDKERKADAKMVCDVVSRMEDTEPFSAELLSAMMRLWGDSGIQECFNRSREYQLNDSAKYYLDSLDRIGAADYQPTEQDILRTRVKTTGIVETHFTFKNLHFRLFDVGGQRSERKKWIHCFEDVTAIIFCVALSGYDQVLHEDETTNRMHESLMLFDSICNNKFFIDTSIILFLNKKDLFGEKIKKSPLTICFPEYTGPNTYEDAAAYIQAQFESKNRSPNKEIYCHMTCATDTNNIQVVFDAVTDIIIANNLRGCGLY
RGS4-Gao reg – modulates binding of RGS4 to human Galphao | AID 1415 | 0.33% of 220,000 active | Multiplexed bead flow cytometry; actives lie on both sides | P09471 | binding response (% of control), % at 10 µM; in the data active means binding response below about 49% or above about 150%; inactive means in between;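 further: fluorescent Galphao activated with aluminum fluoride binding bead-coupled RGS4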
Avidin bead fluor – compound fluoresces at 488/530 nm on avidin beads; AID 1775; compound fluorescence 488/530 nm, flow cytometry; stronger effect = higher value; fluorescence (KMESF) at 10 µM; 0.38% of 220,000 active; in the data active means fluorescence above about 47
RGS4-Gao HTS – RGS4-Galphao interaction regulator (human) | multiplexed bead flow cytometry, RGS–Galpha-o binding | RGS4–Galpha-o binding response, % at 10 µM | AID 1504 | shares compounds with RGS16-Gao HTS | 99% of 1,600 active;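 further: fluorescently labeled Galpha-o bound to GDP with aluminium fluoride binding biotinylated RGS beads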
Avidin counter – biotin-avidin bead binding disruption counter-screen; streptavidin beads, fluorescein-biotin binding, flow cytometry; shares compounds with RGS16-Gao HTS; 1,700 tested, under 10 active; inhibition, % at 10 µM;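 active means inhibition above 50%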;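 further: median green fluorescence of gated singlet beads compared with DMSO control wells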
RGS8-Gao confirm – RGS8-Galphao interaction regulation, single point confirmation | shares compounds with RGS16-Gao HTS | 3% of 1,700 active | bead-based flow cytometry RGS8-Galphao binding, fluorescence; actives lie on both sides | binding response (% of control), % at 10 µM; in the data active means binding response below about 72% or above about 130%; inactive means in between;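 further: Galphao activated as GDP AlF4 complex before binding bead RGS8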
RGS7-Gao single – RGS7-Galphao interaction regulation, single point confirmation; 7.8% of 1,700 active; AID 1837; response (percent of control binding), % at 10 µM; bead-based flow cytometry RGS7-Galphao binding; actives lie on both sides; shares compounds with RGS16-Gao HTS; in the data active means response below about 75% or above about 130%; inactive means in between;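 further: fluorescent Galphao activated with GDP and aluminum fluoride binding bead-coupled RGS7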
RGS16-Gao single – RGS16-Galphao interaction regulation, single point confirmation | 4% of 1,700 active | shares compounds with RGS16-Gao HTS | bead-based flow cytometry, RGS16-Galphao binding; actives lie on both sides | response (% of control binding), % at 10 µM; in the data active means response below about 74% or above about 130%; inactive means in between;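 further: Galphao activated as the GDP aluminium fluoride complex binding bead-coupled RGS16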
RGS4-Gao confirm – confirmation of regulators of human RGS4-Galphao interaction. shares compounds with RGS16-Gao HTS. RGS4-Galphao binding, multiplexed bead flow cytometry; actives lie on both sides. binding response (% of control), % at 10 µM. 4% of 1,700 active; in the data active means binding response below about 74% or above about 130%; inactive means in between
RGS19-Gao conf – RGS19-Galphao interaction regulation, single point confirmation | shares compounds with RGS16-Gao HTS | bead-based flow cytometry RGS19-Galphao binding; actives lie on both sides | 5% of 1,700 active | response (percent of control binding), % at 10 µM; in the data active means response below about 50% or above about 160%; inactive means in between
Of the large screens only hits and unclear results are named; the others gave an inactive call (follow-up assays come after a bar, where shown); [ ] = dose if it differs, or a comment. Unless noted, how the calls were made is not given here.

Clc1cc(Cl)cc(NC2=NCCS2)c1	RGS8-Gao 17, RGS7-Gao reg inconclusive, RGS16-Gao HTS -17, RGS4-Gao reg -29 (no result: GSH fluor) | Avidin counter inactive | RGS8-Gao confirm inactive | RGS7-Gao single inactive | RGS16-Gao single inactive | RGS4-Gao confirm inactive | RGS19-Gao conf inactive
Nc1c([N+](=O)[O-])cc(F)c(N2CCNCC2)c1Br	RGS8-Gao 52, RGS7-Gao reg 39, RGS4-Gao reg 44 | Avidin counter inactive | RGS8-Gao confirm inactive | RGS7-Gao single inactive | RGS16-Gao single inactive | RGS4-Gao confirm inactive | RGS19-Gao conf inactive
COc1ccc(CCn2c(O)c(/C=N/NC(=O)c3ccncc3)c(=O)[nH]c2=O)cc1OC	none
CN1CCN(c2nc(N)cc(=O)[nH]2)CC1	RGS7-Gao reg inconclusive (no result: GSH fluor)
Cc1ccc(OCC(=O)N2CCN(C3CCC(c4ccccc4)CC3)CC2)cc1 (configuration not stated)	none
Cc1ccc(C(=O)N[C@@H](C)CN2C3=NC[C@@H](Cc4ccccc4)N3C[C@H]2Cc2ccc(O)cc2)cc1Br	RGS8-Gao 18, RGS7-Gao reg 5.7, RGS16-Gao HTS 9.1, RGS4-Gao reg 17 | Avidin counter inactive | RGS8-Gao confirm inactive | RGS7-Gao single inactive | RGS16-Gao single inactive | RGS4-Gao confirm inactive | RGS19-Gao conf inactive
Cc1c(C(c2ccc(F)cc2)c2c(O)c3ccccc3oc2=O)c(=O)n(-c2ccccc2)n1C (configuration not stated)	RGS8-Gao 46, RGS7-Gao reg 38 | RGS4-Gao HTS 67 | Avidin counter inactive | RGS8-Gao confirm inactive | RGS7-Gao single inactive | RGS16-Gao single inactive | RGS4-Gao confirm inactive | RGS19-Gao conf inactive
COc1ccc(C(O)P(=O)(OC(C)C)OC(C)C)cc1 (configuration not stated)	RGS7-Gao reg inconclusive (no result: GSH fluor)
Cc1cccc(N2C(=O)NC(=O)/C(=C\c3cccn3-c3ccc(Cl)cc3)C2=O)c1	RGS7-Gao reg 233[activator], Avidin bead fluor 402 | RGS4-Gao HTS 129
CCOP(=O)(OCC)C(O)c1ccc(OC)cc1 (configuration not stated)	none (no result: GSH fluor, RGS8-Gao, RGS7-Gao reg, RGS16-Gao HTS, RGS4-Gao reg, Avidin bead fluor) | Avidin counter inactive | RGS8-Gao confirm inactive | RGS7-Gao single inactive | RGS16-Gao single inactive | RGS4-Gao confirm inactive | RGS19-Gao conf inactive
CCC(C)NC(=O)CN1C(=O)CN=C(c2ccccc2)c2ccccc21 (configuration not stated)	none
COC(=O)CC1NC2CCCCC2NC1=O (configuration not stated)	none
O=C(O)C(Cc1cnc[nH]1)NS(=O)(=O)c1ccc(Cl)cc1 (configuration not stated)	none
O=C(O)CC1OCC=C2CN3CCC45C6=CC(=O)C(=O)C([N+](=O)[O-])=C6NC4C1C2CC35 (configuration not stated)	RGS7-Gao reg inconclusive, RGS4-Gao reg 46 (no result: GSH fluor) | Avidin counter inactive | RGS8-Gao confirm inactive | RGS7-Gao single inactive | RGS16-Gao single inactive | RGS4-Gao confirm inactive | RGS19-Gao conf inactive
Cc1ccc(C(=O)N[C@@H](C)CN2C3=NC[C@H](Cc4ccccc4)N3C[C@H]2Cc2ccc(O)cc2)cc1Br	RGS7-Gao reg inconclusive (no result: GSH fluor)
COc1ccc(C(c2c(O)c3ccccc3oc2=O)c2c(C)n(C)n(-c3ccccc3)c2=O)cc1 (configuration not stated)	none
O=C(N/N=C/c1c(O)n(C2CC2)c(=S)[nH]c1=O)c1ccccc1O	none
CC(C)N1C(=O)CC2(CC[N+](C)(CCOC(=O)C(O)(c3ccccc3)c3ccccc3)CC2)C1=O (configuration not stated)	RGS8-Gao 32, RGS7-Gao reg 27, RGS16-Gao HTS 25, RGS4-Gao reg 32 | Avidin counter inactive | RGS8-Gao confirm inactive | RGS7-Gao single inactive | RGS16-Gao single inactive | RGS4-Gao confirm inactive | RGS19-Gao conf inactive

High-throughput results from PubChem BioAssay.
